Compound activity as filed in PubChem.
This is a sample that favours compounds with a hit; in the whole collection about 6.5% have one here.
Spn PMK inh – inhibitors of Streptococcus pneumoniae phosphomevalonate kinase. purified PMK, PK/LDH-coupled NADH absorbance 340 nm. inhibition, % at 10 µM. hit rate 0.49% among 65,000. AID 539;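 active = top-ranked compounds by inhibition in the single 10 µM screen, taking a fixed number of the strongest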;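 also: 0% = full reaction with DMSO carrier and 100% = background rate without enzyme reaction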
MK inhibit – blocks S. pneumoniae mevalonate kinase | purified MK, PK/LDH-coupled NADH absorbance 340 nm | inhibition, % at 10 µM | hit rate 0.48% among 65,000;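 active = ranked among the strongest by inhibition in the single 10 µM screen, a fixed top-ranked set picked for dose follow-up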
Abs 340nm – compounds absorbing at 340 nm; compound absorbance at 340 nm, fold over control; fold change at 10 µM; 65,000 tested, under 10 active;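 active = at 10 µM dose, initial 340 nm absorbance at least 2 fold that of control wells; inactive = change under 2 fold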;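 also: initial absorbance extrapolated from kinetic A340 decline of NADH oxidation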
NADH coupling – inhibitors of enzymes used to reach an NAD/NADH endpoint; coupled PK/LDH NADH assays, four targets; IC50, µM (doses to about 10 µM), without a hit: top-dose inhibition; hit rate 0.02% among 65,000;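 active = single-dose screening hits from any of four coupled enzyme assays that gave an IC50 when retested across doses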;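 also: the DPM-DC format reads NADH fluorescence rather than 340 nm absorbance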
Spn DPM-DC inh – inhibitors of Streptococcus pneumoniae diphosphomevalonate decarboxylase; hit rate 0.49% among 65,000; purified DPM-DC, PK/LDH coupled NADH fluorescence; calls only at 10 µM; AID 556;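 active = the 320 compounds with the highest percent inhibition in the single-dose primary screen, excluding strongly autofluorescent ones, cut at about 32% in these data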;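 also: kinetic rate of NADH fluorescence loss reporting ADP formed by the decarboxylase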
Fluor 339 460 – intrinsic fluorescence of library compounds, ex339/em460 – biochemical, MLSMR library, data from DPM-DC assay, artefact control, profiling panel | compound autofluorescence, ex339/em460 nm, NADH buffer; hits give high values; 1 = no-compound wells, NADH background | hit rate 5.5% among 65,000 | fluorescence fold increase at 10 µM;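 active = at 10 µM, mean starting fluorescence two-fold or more over control wells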;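 also: signal is the first read of a kinetic run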
Numbers without * were called inactive.

For Cc1cc(-c2ccccc2)nc(N2CCN(c3ccccn3)CC2)n1 the results were Spn PMK inh 6, MK inhibit 0, Abs 340nm 0.95, NADH coupling 2%, Spn DPM-DC inh inactive and Fluor 339 460 1.4.
`COC(=O)C(NC(=O)c1ccco1)(Nc1ccc(Br)cn1)C(F)(F)F` (stereo not drawn) gave Spn PMK inh 6, MK inhibit 0, Abs 340nm 1, NADH coupling 2%, Spn DPM-DC inh inactive and Fluor 339 460 1.1.
`CC(C)c1ccc2oc(-c3cc(N)ccc3O)nc2c1` gave Spn PMK inh 0, MK inhibit 0, Abs 340nm 1.1, NADH coupling 0%, Spn DPM-DC inh inactive and Fluor 339 460 1.2.
CC1(C)CC(=O)C2=C(C1)NC(=O)CC2c1cccc(F)c1 (stereo not drawn) was read as Spn PMK inh 12, MK inhibit 0, Abs 340nm 0.99, NADH coupling 4%, Spn DPM-DC inh inactive and Fluor 339 460 1.2.
Screening CCc1c(C)c2ccc(OCC(=O)OC)cc2oc1=O returned Spn PMK inh 6, MK inhibit 8, Abs 340nm 1, NADH coupling 2% and Fluor 339 460 2.9*.
For CCCCCOc1ccc(C(=O)NCC(=O)NCC(=O)OCC)cc1 the results were Spn PMK inh 2, MK inhibit 0, Abs 340nm 1, NADH coupling 2%, Spn DPM-DC inh inactive and Fluor 339 460 1.1.
Screening O=C(O)c1cc(NCc2ccc3c(c2)OCO3)ccc1N1CCOCC1 returned Spn PMK inh 1, MK inhibit 10, Abs 340nm 1, NADH coupling 4%, Spn DPM-DC inh inactive and Fluor 339 460 2.5*.
Screening COc1ccc(-n2nc(C(=O)NCC(=O)NCC3CCCO3)c3ccccc3c2=O)c(OC)c1 (stereo not drawn) returned Spn PMK inh 3, MK inhibit 5, Abs 340nm 1, NADH coupling 3%, Spn DPM-DC inh inactive and Fluor 339 460 1.1.
For COc1cccc(-c2nc(NCC3CCCO3)c3ccccc3n2)c1O (stereo not drawn) the results were Spn PMK inh 21, MK inhibit 0, Abs 340nm 1.1, NADH coupling 7%, Spn DPM-DC inh inactive and Fluor 339 460 1.1.
`CCOC(=O)c1cnc2cc3c(cn2c1=O)CCCC3` gave Spn PMK inh 16, MK inhibit 5, Abs 340nm 1.1, NADH coupling 11% and Fluor 339 460 5*.
CCOC(=O)CNc1c(-c2ccc(O)cc2)nc2ccccn12 was read as Spn PMK inh 15, MK inhibit 1, Abs 340nm 1.1, NADH coupling 8% and Fluor 339 460 3.7*.
`COCC(C)NCc1ccc(C)cc1C` (stereo not drawn) gave Spn PMK inh 1, MK inhibit 52*, Abs 340nm 1.1, NADH coupling 20%, Spn DPM-DC inh inactive and Fluor 339 460 1.1.
Screening CC(C)(C)NS(=O)(=O)c1ccc(NS(=O)(=O)c2ccc(F)cc2)cc1 returned Spn PMK inh 26*, MK inhibit 7, Abs 340nm 1.1, NADH coupling 11%, Spn DPM-DC inh inactive and Fluor 339 460 1.1.
CCN(CC)C(=O)c1cc2c(=O)n3cccc(C)c3nc2n1C was read as Spn PMK inh 9, MK inhibit 11, Abs 340nm 1.1, NADH coupling 10% and Fluor 339 460 5*.
For CC(Sc1nc2ccccc2s1)C(=O)N1CCOCC1 (stereo not drawn) the results were Spn PMK inh 15, MK inhibit 7, Abs 340nm 1, NADH coupling 8%, Spn DPM-DC inh inactive and Fluor 339 460 0.98.
OCCCc1nc2n(n1)C(c1ccccc1Cl)C=C(c1cccs1)N2 (stereo not drawn) was read as Spn PMK inh 7, MK inhibit 0, Abs 340nm 1.1, NADH coupling 4% and Fluor 339 460 3.8*.
`Cc1ccc2nc3c(cc(C(=O)NCCCn4ccnc4)n3C)c(=O)n2c1` gave Spn PMK inh 4, MK inhibit 0, Abs 340nm 1.1, NADH coupling 2% and Fluor 339 460 3.9*.
CN(Cc1ccccc1)S(=O)(=O)c1ccc(C(=O)Nc2nnc(C3CC3)o2)cc1 was read as Spn PMK inh 10, MK inhibit 3, Abs 340nm 1, NADH coupling 4%, Spn DPM-DC inh inactive and Fluor 339 460 1.1.
For COCCNc1oc(-c2ccc(Cl)cc2)nc1C#N the results were Spn PMK inh 10, MK inhibit 0, Abs 340nm 1.1, NADH coupling 5% and Fluor 339 460 2.4*.
CCOc1ccc(Cc2nn[nH]n2)cc1 was read as Spn PMK inh 8, MK inhibit 5, Abs 340nm 1, NADH coupling 2%, Spn DPM-DC inh inactive and Fluor 339 460 1.
Screening CCOC(=O)c1sc(=NC(=O)c2cc(OC)c(OC)c(OC)c2)n(C)c1C returned Spn PMK inh 9, MK inhibit 6, Abs 340nm 1.1, NADH coupling 8% and Fluor 339 460 4.3*.
CCNC(=O)Cc1ccc(NS(=O)(=O)c2ccc(F)cc2)cc1 was read as Spn PMK inh 0, MK inhibit 0, Abs 340nm 0.99, NADH coupling 0%, Spn DPM-DC inh inactive and Fluor 339 460 1.1.
Cc1c(C(=O)Nc2ccc(-n3cnnn3)cc2)oc2ccccc12 was read as Spn PMK inh 10, MK inhibit 13, Abs 340nm 1.1, NADH coupling 12% and Fluor 339 460 3.8*.
Screening COC(=O)c1ccc2c(=O)n(CCCCCC(=O)NCc3ccccn3)c(=O)[nH]c2c1 returned Spn PMK inh 15, MK inhibit 2, Abs 340nm 1, NADH coupling 11%, Spn DPM-DC inh inactive and Fluor 339 460 2.5*.
For Cc1nn(CCc2nn[nH]n2)c2nc(C(F)(F)F)cc(C(F)(F)F)c12 the results were Spn PMK inh 8, MK inhibit 4, Abs 340nm 1, NADH coupling 6% and Fluor 339 460 5*.
CCN(CC)c1ccc(-c2c(C#N)c(N)nc(OC)c2C#N)cc1 was read as Spn PMK inh 0, MK inhibit 4, Abs 340nm 1.1, NADH coupling 1% and Fluor 339 460 2.5*.
For Cc1cc(C)c(C)c(OCC(=O)NCc2nc(-c3ccccc3)no2)c1 the results were Spn PMK inh 0, MK inhibit 10, Abs 340nm 1, NADH coupling 5%, Spn DPM-DC inh inactive and Fluor 339 460 1.2.
Cc1cc2c(C)cc(=O)oc2c2c1NCCC2 was read as Spn PMK inh 1, MK inhibit 12, Abs 340nm 1.1, NADH coupling 7% and Fluor 339 460 3.6*.
Screening COCCN(C(=O)CCC(=O)Nc1ccccn1)C(C(=O)NC1CCCC1)c1ccc(OC)cc1 (stereo not drawn) returned Spn PMK inh 24, MK inhibit 5, Abs 340nm 0.98, NADH coupling 4%, Spn DPM-DC inh inactive and Fluor 339 460 1.
